Screening results (PubChem)
HT1080 IDH1KD tx – qHTS for induction of synthetic lethality in tumor cells producing 2HG: qHTS for the HT-1080-IDH1KD cell line; 360,000 compounds, 2% hits; Potency, µM (highest dose often 46.1 µM), for inactives: at the highest dose activity, negative = toxicity, usual class: cytotoxic; HT-1080 IDH1 knockdown viability, ATP luminescence, 48 h; AID 686971, 2013;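 also: 0% = DMSO wells and -100% = cell-free medium wells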
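Cytotoxicity counter-line: IDH1KD HT-1080, 48 h, CellTiter-Glo. Curves classed by r2, magnitude and activity.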
TDP1 cell noCPT – qHTS for Inhibitors of human tyrosyl-DNA phosphodiesterase 1 (TDP1): qHTS in cells in absence of CPT; DT40 Tdp1-/- hTDP1 cells, no CPT, ATP luminescence, 48 h; Potency, µM (series often up to 46.2 µM), for the others: at the highest dose activity change, negative = growth inhibition, hits mostly inhibitors; 420,000 compounds, 15% hits; AID 686978, 2013; also: % is scaled to controls: 0 for no effect and ±100 for the full control effect; nearly all actives have a fitted effect of over 55% in size
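Readout: luminescence from CellTiter-Glo after 30 min in the dark at RT. Cells: DT40 Tdp1-/- with stable hTDP1, 400/well. Exposure: compounds alone, ≥48 hr, 37 °C.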
HT1080NT lethal – qHTS for induction of synthetic lethality in tumor cells producing 2HG: qHTS for the HT-1080-NT fibrosarcoma cell line; HT-1080-NT fibrosarcoma viability, CellTiter-Glo ATP luminescence, 48 h; Potency, µM (highest dose often 46.1 µM), inactives show at the highest dose activity, negative = less viability, actives largely listed as cytotoxic; 360,000 compounds, 1.6% hits; AID 686970, 2013;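 also: NT is the 2HG producing partner of a matched IDH1 knockdown line; 0% = DMSO-treated cells and -100% = media-only wells without cells; nearly all actives have a fitted effect of over 55% in size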
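Fibrosarcoma NT cells, 750 per well in 5% FBS RPMI, were exposed to compound for 48 hours. Viability: CellTiter-Glo luminescence.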
HepG2 viability – qHTS for Inhibitors of TGF-b: Cytotox Counterscreen. HepG2 CAGA-GFP viability, ATP luminescence, 18 h. Potency, µM (top dose mostly 46.1 µM), for inactives: at the highest dose activity change, negative = cytotoxicity, hits mostly cytotoxic. 410,000 compounds, 0.76% hits. AID 588856, 2011
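CellTiter-Glo luminescence gave cytotoxicity after 18 hours at 37 degrees C. The cells were HepG2 CAGA-GFP in 1% FBS DMEM, stimulated with 500 pg/mL TGF-beta after compound addition. %Activity was normalised to no-cell wells (complete cell-killing) and DMSO (no toxicity), and curves were fitted and classified.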
DT40 TDP1 CPT – qHTS for Inhibitors of human tyrosyl-DNA phosphodiesterase 1 (TDP1): qHTS in cells in presence of CPT. 420,000 compounds, 12% hits. chicken DT40 Tdp1-/-;hTDP1 cells + 20 nM CPT, ATP luminescence, 48 h. Potency, µM (doses to about 46.2 µM), for inactives: at the highest dose activity change, negative = growth inhibition, hits mostly inhibitors. AID 686979, 2013; also: % is scaled to controls: 0 for no effect and ±100 for the full control effect; nearly all actives have a fitted effect of over 55% in size
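Cell growth measured by CellTiter-Glo luminescence after a minimum 48 h, 37 C compound exposure with 20 nM CPT in Tdp1-knockout DT40 cells stably expressing hTDP1, seeded 400/well; qHTS titration format.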
TGFb inhibitor – qHTS for Inhibitors of TGF-b; AID 588855, 2011; HepG2 CAGA-GFP TGF-b/SMAD3 reporter, GFP fluorescence, 18 h; TGF-beta stimulated, 500 pg/mL final; Potency, µM (series often up to 46.1 µM), without a hit: at the highest dose activity, negative = inhibition, most hits filed as inhibitors; 410,000 compounds, 1.2% hits; also: % is scaled to controls: 0 for no effect and ±100 for the full control effect; nearly all actives have a fitted effect of over 65% in size
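Smad-responsive CAGA-GFP expression was quantified in HEPG2 cells exposed to compounds and 500 pg/mL final TGF-beta for 18 h at 37 degrees C; unstimulated wells defined full inhibition.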
* hit, by the source's call; ? = inconclusive; · = no result shown; [ ] = remark or other dose. The list is not random: actives were taken first. Their share in the collection is about 17%. Calls follow the shape of the dose curve; as a rule, active = well fitted curve in the direction sought with a large enough effect; inconclusive = small, poorly fitted or top-dose-only effect, or another doubt; inactive = no such curve, though single readings can be large; an effect the other way counts as inactive or inconclusive. Potency is read from the fitted curve at half-maximal effect.

SMILES	HT1080 IDH1KD tx	TDP1 cell noCPT	HT1080NT lethal	HepG2 viability	DT40 TDP1 CPT	TGFb inhibitor
CCC(C)[C@H]1CN=C(N)N1CCc1cc(C(F)(F)F)cc(C(F)(F)F)c1 (stereo partly drawn)	1%	4.6µM*	-2%	-102%	3.3µM*	?
Cn1c(N)c(C(=O)COC(=O)C2(c3ccccc3F)CCCC2)c(=O)n(C)c1=O	-13%	?	-14%	-33%	?	-2%
CCSc1nc2c([nH]c3ccccc32)c(=O)n1CC	·	-19%	·	2%	3%	-3%
CCN(Cc1ccccc1)Cc1c(O)ccc2oc(C)c(C(=O)Nc3ccccc3C)c12	·	13µM*	·	-21%	13µM*	?
COc1cccc(-n2c(SCC(=O)N3CCc4ccccc43)nc3c([nH]c4ccccc43)c2=O)c1	·	10µM*	·	-20%	7.3µM*	1%
CCN(CC)c1ccc(CNCc2cccs2)cc1	-25%	21µM*	-13%	-7%	16µM*	6%
Cc1cc(C)c(C#N)c(SCC(=O)CC(=O)OC(C)C)n1	0%	4%	4%	10%	?	-19%
CC1=NN(c2ccccc2)C(=O)C1N=Nc1cccc(O)c1 (stereo not drawn)	?	16µM*	?	-88%	16µM*	?
CS(=O)(=O)N1CCN(c2ccnc3cc(Cl)ccc23)CC1	-14%	?	-27%	-14%	-16%	-2%
COc1cccc(/C=C/c2nc3ccccc3nc2/C=C/c2cccc(OC)c2OC)c1OC	·	2.8µM*	·	-18%	8.9µM*	25%
Cc1ccc(CNC(=O)C2CCN(S(=O)(=O)c3ccc4c(c3)CC(C)N4C(=O)C3CC3)CC2)cc1 (stereo not drawn)	-19%	0%	?	-16%	-11%	-22%
COc1ccccc1NS(=O)(=O)c1cccc2nsnc12	4%	-2%	12%	2%	-20%	-30%
COc1ccc(-c2cccc(NS(=O)(=O)c3ccc(C)s3)c2)nn1	·	16µM*	·	-25%	15µM*	?
CC(=O)N1c2ccc(S(=O)(=O)N3CCC(C(=O)NCc4ccc(C)cc4)CC3)cc2CC1C (stereo not drawn)	0%	-15%	-1%	-28%	?	?
CCc1ccc(NC(=O)c2sc3nc(-c4ccccc4)cn3c2C)cc1	·	?	·	-16%	?	-1%
Cc1ccc2c(C(=O)CN3CCSCC3)c(C)[nH]c2c1	-2%	?	1%	-5%	16µM*	7%
Cc1ccc(C(C#N)c2ccc(C(=O)c3ccc(F)cc3)cc2)cc1 (stereo not drawn)	?	8.2µM*	-22%	-20%	23µM*	-23%
O=C(N/N=C/c1cc(Cl)ccc1O)c1ccncc1	4.1µM*	3.3µM*	6.5µM*	13µM*	5.8µM*	?
CC(C)NC(=O)N1CCC2(CC1)CCN(C(=O)c1csnn1)CC2	·	-4%	·	·	21%	·
CNC(=S)N/N=C/c1ccc(N(C)C)cc1	-1%	?	9%	6%	5%	0%
O=C1/C(=C/c2ccc(N3CCOCC3)o2)SC(=Nc2ccccc2)N1CCc1c[nH]c2ccccc12	4.1µM*	2.1µM*	7.3µM*	13µM*	2.9µM*	-1%
CC1(C(=O)Nc2cccnc2)Cc2c(-c3ccc4c(c3)OCO4)ccnc2O1 (stereo not drawn)	-29%	?	-19%	-27%	-76%	-3%
CCc1ccc(C2c3[nH]c4ccccc4c3CCN2C(=O)c2cc[n+]([O-])cc2)cc1 (stereo not drawn)	?	16µM*	?	-30%	26µM*	-32%
Cc1c(Cl)cccc1-n1ncc(C(=O)NC2CCCC2)c1C1CCN(C(=O)OC(C)(C)C)CC1	·	21µM*	·	-17%	?	-19%
O=S(=O)(NCc1ccccc1)c1ccc2[nH]c3c(c2c1)CCCCC3	·	21µM*	·	-38%	?	?
SMILES	HT1080 IDH1KD tx	TDP1 cell noCPT	HT1080NT lethal	HepG2 viability	DT40 TDP1 CPT	TGFb inhibitor
COc1ccc(CCNC(=O)c2cccc(Nc3nc4ccccc4nc3-n3nc(C)cc3C)c2)cc1OC	·	4.6µM*	·	57%	5.2µM*	45%
CC1(C)OC(=O)C2=C(CC(CCc3ccccc3)OC2c2ccccc2)O1 (stereo not drawn)	2%	21µM*	-3%	-36%	13µM*	6%
CCc1ccc(C(=O)CSc2nc(N)cc(=O)[nH]2)cc1	6%	?	0%	3%	?	2%
CCOc1cc(CN2CCN(c3cccc(C(F)(F)F)c3)CC2)ccc1OC	8%	16µM*	-7%	-30%	?	?
COc1ccc(OC)c(NC(=O)c2c3c(nc4ccccc24)CCC3)c1	-11%	-29%	1%	-10%	?	6%
O=C(NNC(=O)C1CCC1)c1ccc(F)cc1	7%	0%	3%	6%	10%	8%
O=C(Nc1ccc(Cl)c(Cl)c1)C1CCCCC1	9%	?	0%	-24%	?	?
CC(=O)Nc1ccc(C(=O)CSc2nnc3ccc4ccccc4n23)cc1	·	?	·	15%	?	17%
Cc1cc(C)nc(Nc2ccc(O)cc2)n1	4%	21%	9%	0%	-19%	0%
O=C(NCCC(=O)N(CCc1ccccc1)Cc1ccccc1)c1ccc([N+](=O)[O-])cc1	-4%	23µM*	-6%	-27%	?	-11%
CN(CCO)c1ccc(-c2nn(C)c(=O)c3ccccc23)cc1[N+](=O)[O-]	-1%	8.2µM*	1%	-25%	?	1%
NS(=O)(=O)c1ccc(CCNCc2cc(Cl)ccc2OCc2ccccc2)cc1	?	?	?	-69%	?	11µM*
Cc1ccc(C(=O)OC(C)C(=O)NC2CCCCC2)cc1S(=O)(=O)N1CCCCC1 (stereo not drawn)	-10%	?	0%	3%	?	1%
O=C(CN1C(=O)c2cccc3cccc1c23)Nc1cccc(F)c1	·	-27%	·	-2%	6%	-24%
